HepG2 viability: counter-screen for TGF-b inhibitors: cytotoxicity in HepG2 cells; AID 588856; actives 0.76% (n = 410,000); Potency, µM (highest dose often 46.1 µM), most hits filed as cytotoxic; HepG2 CAGA-GFP viability, ATP luminescence, 18 h
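CellTiter-Glo luminescence gave cytotoxicity after 18 hours at 37 degrees C. The cells were HepG2 CAGA-GFP in 1% FBS DMEM, stimulated with 500 pg/mL TGF-beta after compound addition. %Activity was normalised to no-cell wells (complete cell-killing) and DMSO (no toxicity), and curves were fitted and classified.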
DT40 TDP1 CPT: DT40-hTDP1 cell growth loss with CPT; actives 12% (n = 420,000); AID 686979; Potency, µM (doses to about 46.2 µM), actives largely listed as inhibitors; chicken DT40 Tdp1-/-;hTDP1 cells + 20 nM CPT, ATP luminescence, 48 h; further: nearly all actives have a fitted effect of over 55% in size
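Cell growth measured by CellTiter-Glo luminescence after a minimum 48 h, 37 C compound exposure with 20 nM CPT in Tdp1-knockout DT40 cells stably expressing hTDP1, seeded 400/well; qHTS titration format.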
DT40 TDP1 no CPT: qHTS for Inhibitors of human tyrosyl-DNA phosphodiesterase 1 (TDP1): qHTS in cells in absence of CPT. DT40 Tdp1-/- hTDP1 cells, no CPT, ATP luminescence, 48 h. Potency, µM (top dose mostly 46.2 µM), hits mostly inhibitors. actives 15% (n = 420,000). AID 686978, 2013; further: nearly all actives have a fitted effect of over 55% in size
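Seeded 400 DT40-hTDP1 cells/well (vehicle DMSO, no 20 nM CPT); pinned compounds; ≥48 hr at 37 °C; CellTiter-Glo luminescence as viability measure.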
TGFb inhibitor: blocks TGF-b signaling | HepG2 CAGA-GFP TGF-b/SMAD3 reporter, GFP fluorescence, 18 h; TGF-beta stimulated, 500 pg/mL final | Potency, µM (doses to about 46.1 µM), actives largely listed as inhibitors | actives 1.2% (n = 410,000); further: nearly all actives have a fitted effect of over 65% in size
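Inhibition was scored as loss of TGF-beta-induced (500 pg/mL final, 18 hours, 37 degrees C) GFP in HEPG2 cells carrying a CAGA-GFP reporter, in DMEM with 1% FBS. Well GFP was summed per cell; Activity was normalised to unstimulated and stimulated DMSO wells, then concentration-response fitting.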
IL1B secr inh: inhibitors of inflammasome signaling (IL-1 beta secretion) | actives 4.7% (n = 360,000) | THP-1 LPS/ATP IL-1B secretion, AlphaLISA, 16 h; hits give low values | activity change, % at 57.5 µM | AID 743279; in the data active means activity change below about -50%; inconclusive means mostly about -30% to -49%
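Secreted IL-1B measured by AlphaLISA bead assay after 16 h compound exposure of THP-1 cells; compounds (final up to 57.5 uM) added 1 h before LPS (250 ng/mL) and ATP (1.25 mM) stimulation; lower signal means less secretion.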
TDP1 inh: inhibitors of human tyrosyl-DNA phosphodiesterase TDP1; Q9NUW8; AID 485290; Potency, µM (titrated, usually from 130 µM), hits mostly inhibitors; actives 0.28% (n = 350,000); recombinant TDP1, AlphaScreen DNA substrate cleavage; further: nearly all actives have a fitted effect of over 40% in size
Target sequence (Q9NUW8 whole entry, looked up): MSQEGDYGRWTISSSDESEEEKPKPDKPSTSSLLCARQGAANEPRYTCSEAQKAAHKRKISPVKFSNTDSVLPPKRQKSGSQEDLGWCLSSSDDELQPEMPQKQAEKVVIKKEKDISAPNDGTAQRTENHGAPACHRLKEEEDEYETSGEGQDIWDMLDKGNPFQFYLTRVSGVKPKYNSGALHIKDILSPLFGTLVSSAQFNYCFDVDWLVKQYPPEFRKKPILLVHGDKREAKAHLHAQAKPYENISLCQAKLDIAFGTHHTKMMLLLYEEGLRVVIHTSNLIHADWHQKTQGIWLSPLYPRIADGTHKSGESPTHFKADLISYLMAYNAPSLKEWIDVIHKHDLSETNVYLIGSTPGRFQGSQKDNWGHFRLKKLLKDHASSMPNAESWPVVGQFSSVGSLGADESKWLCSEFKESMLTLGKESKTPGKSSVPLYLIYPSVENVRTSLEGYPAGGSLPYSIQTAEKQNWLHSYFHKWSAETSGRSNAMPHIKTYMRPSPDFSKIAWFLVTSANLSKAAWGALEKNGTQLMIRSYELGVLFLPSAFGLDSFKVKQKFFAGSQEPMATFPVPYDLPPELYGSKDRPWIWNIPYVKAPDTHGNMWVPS
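Signal: AlphaScreen proximity between streptavidin donor and anti-FITC acceptor beads on intact substrate. Reaction: Tdp1 1 nM, substrate 15 nM final, 5 min RT after 15 min compound preincubation.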
Numbers stand for hits; n = inactive; u = inconclusive; x = no result given; [ ] = another dose, or the depositor's remark. Sampled rows, rich in hits. Any-hit rate of the full collection: about 19%. Unless noted, the call rests on the fitted dose curve; in most records, active means well fitted curve in the direction sought with a large enough effect; inconclusive means small, poorly fitted or top-dose-only effect, or another doubt; inactive means no such curve, though single readings can be large; an effect the other way counts as inactive or inconclusive.

SMILES | HepG2 viability | DT40 TDP1 CPT | DT40 TDP1 no CPT | TGFb inhibitor | IL1B secr inh | TDP1 inh
O=c1oc2ccc(Cl)cc2cc1-c1nc(-c2cccs2)no1 | n | n | n | u | x | n
CCOC(=O)CCN1C(=O)[C@H]2[C@H]3[C@H](O)[C@H](O)C/C(=N/O[C@@H]4O[C@@H](COC(C)=O)[C@@H](OC(C)=O)[C@@H](OC(C)=O)[C@H]4OC(C)=O)[C@@H]3CC[C@@H]2C1=O | x | x | x | x | x | n[21 µM]
CC(=O)N1CCCc2cc(S(=O)(=O)N3CCC(C(=O)NCCC(C)C)CC3)ccc21 | n | n | n | n | x | n
S=C1NC2=C(CCCC2=C2SCCS2)C(c2ccccc2)N1 (configuration not stated) | n | n | 16µM | n | -84 | n
COc1ccc(CCN(C)C(=O)c2cccc(S(=O)(=O)N3CCN(c4ccc(F)cc4)CC3)c2)cc1OC | n | 14.6µM | 16.4µM | 11.2µM | n | x
CCN(CC)CCCNc1ncnc2c1cnn2-c1ccc(C)c(C)c1 | n | u | 16.4µM | n | x | n
CCN(CC)c1ccc(CN(C(=O)Cc2coc3ccc(C)cc23)C2CCS(=O)(=O)C2)cc1 (configuration not stated) | n | u | 23.1µM | u | x | n
Fc1ccc(CCNc2ncnc3[nH]ncc23)cc1 | n | u | 16µM | n | n | x
CCC(c1nnnn1-c1ccc2c(c1)OCCO2)N1CCN(c2ncccn2)CC1 (configuration not stated) | x | u | u | x | n | x
Cc1ccc(-c2nn(-c3ccc(F)cc3)cc2C(=O)N(C)CC(=O)Nc2ccc(N3CCOCC3)cc2)cc1 | n | u | 15µM | n | n | n
COc1ccccc1NC(=O)c1ccc2c(c1)N(CC#N)C(=O)C(C)(C)O2 | n | u | u | n | n | n
Nc1c(N(CCCO)C(=O)CCCN2C(=O)c3cccc4cccc(c34)C2=O)c(=O)[nH]c(=O)n1Cc1ccccc1 | n | 10µM | u | n | n | x
COc1ccc(-c2ccc(C(=O)N3CCOCC3)c3occc23)c(C)c1 | n | 15µM | 18µM | n | n | x
Cc1ccc(S(=O)(=O)c2nc(S(C)(=O)=O)sc2N(C)Cc2ccccc2)cc1 | n | u | 21µM | u | x | n
Cc1ccc(CNC(=O)C2CCN(S(=O)(=O)c3ccc4c(c3)CCCN4C(=O)C3CCC3)CC2)cc1 | n | 21µM | 7.3µM | u | x | n
COc1ccc(N2CCN(C(=O)COC(=O)c3ccc(CSC)o3)CC2)cc1 | n | n | n | n | n | n
COc1ccc(-n2nc(C(=O)NCC(=O)Nc3cc(Cl)c(OC)cc3OC)c3ccccc3c2=O)cc1 | n | n | n | n | n | n
CC(C)N(Cc1ccccc1)C(=O)Cn1ncc2c([nH]c3ccccc32)c1=O | n | n | u | n | x | n
CC1Cc2ccccc2N1C(=O)CSc1nncs1 (configuration not stated) | n | n | n | n | n | n
Cc1ccc2occ(CC(=O)N(Cc3ccc(N(C)C)cc3)C3CCS(=O)(=O)C3)c2c1 (configuration not stated) | n | u | u | n | x | n
CCCOc1ccc(/C=c2\sc3ncnn3c2=O)cc1 | n | u | u | n | u | n
CN1CCN(C2Cc3cc(Cl)ccc3Sc3cc(F)ccc32)CC1 (configuration not stated) | n | u | u | u | -94 | x
CCn1cc(/C=C/c2cc[n+](C)cc2)c2ccccc21 | n | 0.33µM | 1µM | n | n | x
CC(=O)CCc1oc2c([N+](=O)[O-])cccc2c1-c1ccc(C)o1 | n | u | u | n | n | n
CC(=NNC(=O)c1ccncc1)c1ccc2ccccc2c1O | n | 4.1µM | 4.6µM | n | n | x
SMILES | HepG2 viability | DT40 TDP1 CPT | DT40 TDP1 no CPT | TGFb inhibitor | IL1B secr inh | TDP1 inh
Cc1ccc(NC(=O)NCCc2c(C)nn(C)c2C)c(Cl)c1 | n | n | n | n | x | n
COc1ccc(C(=O)N2CCCC2(C#N)c2ccccc2)cc1[N+](=O)[O-] (configuration not stated) | n | 18µM | 10µM | n | n | x
CCCCn1nc(C(=O)NC2CCCCC2)c2ccccc2c1=O | n | u | 12µM | n | n | x
CC(=NNC(=O)c1ccncc1)c1ccccc1O | n | 0.18µM | 0.13µM | n | n | x
CCN1CCN(c2ccc(S(=O)(=O)N3CCCCC3)cc2NC(=O)/C=C/c2ccc(Cl)cc2)CC1 | n | u | u | u | -93 | x
CC1CCC(C(=O)c2c(O)c3ccccc3oc2=O)CC1 (configuration not stated) | n | 18µM | 18µM | n | -94 | n
COc1cccc(CNC(=O)c2ccc3c(c2)c(C)c(C)n3Cc2ccccc2)c1 | n | 16µM | 18µM | n | x | n

Screens (PubChem BioAssay)
